The whole screen tested about 1,300 compounds, of which about 290 (22%) were called active.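 The calls were made as follows: active = inhibition above the mean of all tested compounds plus 3 SD (cut at about 19% in these data); inactive = the rest.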 The full list was thinned out, with actives kept by preference.

Consider 2 compounds from PubChem BioAssay AID1857 (The Scripps Research Institute Molecular Screening Center, 2009).

The assay concerns VIM-2 metallo-beta-lactamase (Pseudomonas aeruginosa). Put plainly: VIM-2 CCF2 hydrolysis inhibition, orthogonal readout – biochemical, FRET, epi-absorbance artifact exclusion, artefact control for selective VIM-2 inhibitor project, confirmation (AID 1857).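 Also: 0% = VIM-2 plus DMSO and 100% = no enzyme wells.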 To be noted: purified VIM-2, CCF2 FRET substrate hydrolysis; at 5.6 µM; stronger effect = higher value.
Broadly, the inhibition is the change of the read-out against control, counted positive when it falls. For `Cc1cc(OCc2cc(C(=O)O)oc2C)c2c3c(c(=O)oc2c1)CCCC3`, the inhibition was 80.6% (active).
Turning to `Cc1cc(=O)oc2c(C)c(OCC(=O)N3CCN(Cc4ccc5c(c4)OCO5)CC3)ccc12`, the inhibition is -0.88% (inactive).
